The source of these data is PubChem BioAssay (EPA / NIEHS).

A short description of assay [1]: ATG_CRE_CIS: Attagene CIS-FACTORIAL HepG2 Assay for human cAMP Responsive Element (CRE) binding protein 3 (AID 2282926). The settings on record: HepG2 CRE cis-reporter, Attagene multiplexed mRNA; actives raise or lower the signal. In a few lines:
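Multiplexed transcription-unit reporters transfected into HepG2; 24 h dosing; RT-PCR/capillary electrophoresis fluorescence read-out; bidirectional fit vs DMSO.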

The target of assay [2] is CCAAT/enhancer-binding protein beta (Homo sapiens) (UniProt P17676). As to the kind of experiment: ATG_C_EBP_CIS: Attagene CIS-FACTORIAL HepG2 Assay for human CCAAT/Enhancer Binding Protein (C/EBP) beta (AID 2282927). Conditions: HepG2 Attagene cis-factorial transcription factor reporter; actives raise or lower the signal. Summed up: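 Endogenous C/EBPb-driven reporter transcripts measured in transfected human HepG2 cells at 24 h via RT-PCR and capillary electrophoresis of labelled fragments. Activity fitted in both directions relative to DMSO baseline.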
CCAAT/enhancer-binding protein beta (Homo sapiens), sequence (P17676 whole entry, looked up, the tested form may be a part): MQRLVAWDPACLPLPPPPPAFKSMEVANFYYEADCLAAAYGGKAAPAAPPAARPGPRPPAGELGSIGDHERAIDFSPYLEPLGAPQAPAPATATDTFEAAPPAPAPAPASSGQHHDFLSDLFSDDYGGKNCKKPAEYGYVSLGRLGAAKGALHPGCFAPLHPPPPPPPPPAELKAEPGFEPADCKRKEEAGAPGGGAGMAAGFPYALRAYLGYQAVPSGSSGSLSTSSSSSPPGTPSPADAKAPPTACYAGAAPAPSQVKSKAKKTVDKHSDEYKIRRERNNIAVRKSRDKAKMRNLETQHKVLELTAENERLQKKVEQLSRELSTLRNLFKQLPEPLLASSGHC

A short description of assay [3]: ATG_CMV_CIS: Attagene CIS-FACTORIAL HepG2 Assay for human CMV (Internal Marker) (AID 2282928).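 Note: endpoint acts as a background internal control marker rather than a target.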 The settings on record: HepG2 CMV promoter reporter, transcription factor profiling; actives raise or lower the signal. In a few lines:
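Cell system: HepG2, transiently transfected multiple reporter units under cis promoters. Exposure: 24 h. Detection: RT-PCR, FAM labeling, HpaI digestion, capillary electrophoresis. Analysis: bidirectional, DMSO baseline.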

Assay [4] is described as follows: ATG_DR4_LXR_CIS: Attagene CIS-FACTORIAL HepG2 Assay for human Liver X Receptor (LXR), DR4 submotif (AID 2282929). Conditions: HepG2 Attagene DR4 cis-reporter, mRNA transcription; actives raise or lower the signal. In a few lines:
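Measures endogenous transcription factor activity via a DR4-driven reporter transcript in human HepG2 cells. Compounds incubated 24 h; mRNA quantified by RT-PCR and capillary electrophoresis, analysed as gain or loss of signal versus DMSO.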

Assay [5] in a line: ATG_AP_1_CIS: Attagene CIS-FACTORIAL HepG2 Assay for human Activator Protein 1 (AP-1) (AID 2282931). Conditions: HepG2 Attagene cis-factorial AP-1 reporter mRNA; actives raise or lower the signal. In a few lines: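 Bidirectional concentration-response fitting against DMSO controls. Underlying signal: reporter mRNA from cis-promoter constructs in transiently transfected HepG2, measured after 24 h by RT-PCR and capillary electrophoresis.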

Assay [6] in a line: ATG_BRE_CIS: Attagene CIS-FACTORIAL HepG2 Assay for human Bone Morphogenetic Protein (BMP) Response Element (BRE) (AID 2282933). The settings on record: HepG2 BMP response element reporter, Attagene transcription factor profiling; actives raise or lower the signal. Summed up:
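Read-out: reporter mRNA induction quantified by RT-PCR and capillary electrophoresis after 24 h chemical exposure of transfected HepG2 cells. Endogenous factor activity on the BMP response element; gain or loss fitted against DMSO baseline.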

Assay [7] can be described thus: ATG_E_Box_CIS: Attagene CIS-FACTORIAL HepG2 Assay for human Enhancer Box (E-box) (AID 2282936). Conditions: HepG2 E-box cis-reporter transcription, actives raise or lower the signal. In a few lines:
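Cells: HepG2 (human liver), transient MRTU transfection. Exposure 24 h. RNA → oligo(dT) RT → PCR → 6-FAM label → HpaI → CE. Activity fitted both directions relative to DMSO.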

Assay [8] in a line: ATG_M_19_CIS: Attagene CIS-FACTORIAL HepG2 Assay for M19 Transcription Factor (Internal Marker) (AID 2282939). The settings on record: HepG2 Attagene CIS-FACTORIAL M19 internal marker reporter; actives raise or lower the signal. Summed up: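 Readout: fluorescent reporter-transcript fragments by capillary electrophoresis after RT-PCR. Human HepG2 liver cells carried transfected MRTU constructs reporting endogenous transcription-factor activity; exposure 24 h. Gain or loss of signal fitted relative to DMSO.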

Assay [9] in a line: ATG_GATA_CIS: Attagene CIS-FACTORIAL HepG2 Assay for human GATA Binding Protein (AID 2282944). The settings on record: HepG2 GATA cis-element reporter, Attagene multiplex mRNA; actives raise or lower the signal. Summed up:
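Read-out: fluorescent reporter mRNA fragments resolved by capillary electrophoresis after RT-PCR. Human liver HepG2 cells carried transiently transfected cis-regulated reporter constructs; chemicals incubated 24 h; gain or loss of signal fitted relative to DMSO.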

Assay [10] is described as follows: ATG_ISRE_CIS: Attagene CIS-FACTORIAL HepG2 Assay for human Interferon Regulatory Factor 1 (IRF1) binding to an Interferon-Stimulated Response Element (ISRE) (AID 2282948). Conditions: HepG2 ISRE cis-reporter (Attagene), mRNA transcription readout; actives raise or lower the signal. In a few lines: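 Quantitation relies on labelled RT-PCR fragments separated by capillary electrophoresis. Human HepG2 cells bearing cis-promoter reporter constructs were treated 24 h; DMSO served as baseline for bidirectional fitting.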

A short description of assay [11]: ATG_M_32_CIS: Attagene CIS-FACTORIAL HepG2 Assay for M32 Transcription Factor (Internal Marker) (AID 2282949).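 Note: background control marker of the multiplexed CIS panel rather than a real target.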 Conditions: HepG2 Attagene cis-factorial M32 reporter, mRNA; actives raise or lower the signal. Summed up: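 Fluorescent capillary electrophoresis peaks of HpaI-digested, FAM-labelled RT-PCR reporter products give the signal. Source: transiently transfected human liver HepG2 cells, 24 h after chemical dosing; bidirectional fitting against DMSO.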

Assay [12] can be described thus: ATG_M_06_CIS: Attagene CIS-FACTORIAL HepG2 Assay for M06 Transcription Factor (Internal Marker) (AID 2282950). The settings on record: HepG2 Attagene CIS-FACTORIAL M06 internal marker reporter; actives raise or lower the signal. In a few lines:
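Terse: HepG2, transient MRTU transfection (FuGene 6), 24 h dosing; total RNA, oligo(dT) RT, PCR, FAM label, HpaI cut, capillary electrophoresis; bidirectional fit vs DMSO baseline; background-control endpoint.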

The nature of assay [13]: ATG_MRE_CIS: Attagene CIS-FACTORIAL HepG2 Assay for human Metal Responsive Element (MRE) (AID 2282954). The settings on record: HepG2 MRE cis-reporter transcription, Attagene multiplex; actives raise or lower the signal. In a few lines: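 Transient MRTU transfection of HepG2 (FuGene 6); 24 h dosing; total RNA → oligo(dT) RT, PCR, 6-FAM primer extension, HpaI cut, CE. Bidirectional fit vs DMSO.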

Assay [14] has as its target Paired box protein Pax-6 (Homo sapiens) (UniProt P26367). As to the kind of experiment: ATG_Pax6_CIS: Attagene CIS-FACTORIAL HepG2 Assay for human Paired Box 6 (PAX6) (AID 2282956). The settings on record: HepG2 CIS-FACTORIAL PAX6 reporter transcription, RNA readout; actives raise or lower the signal. In a few lines:
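After twenty-four hours of chemical exposure, transfected HepG2 cells are harvested for RNA. Cis-promoter reporter transcripts are amplified, fluorescently labelled and sized by capillary electrophoresis, with gain and loss of signal scored against DMSO.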

Assay [15] in a line: ATG_PXRE_CIS: Attagene CIS-FACTORIAL HepG2 Assay for human Pregnane X Receptor Element (PXRE) (AID 2282957). Conditions: HepG2 Attagene CIS-FACTORIAL PXRE reporter, mRNA; actives raise or lower the signal. In a few lines:
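Cells: HepG2, transiently transfected reporter units under cis promoter control. Exposure: 24 h. Detection: reporter mRNA via RT-PCR/CE fluorescence; bidirectional fitting, DMSO-referenced.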

Assay [16] can be described thus: ATG_Sox_CIS: Attagene CIS-FACTORIAL HepG2 Assay for human SRY-box transcription factor (SOX) (AID 2282960). Conditions: HepG2 Attagene cis-factorial SOX reporter, mRNA; actives raise or lower the signal. Summed up: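 After 24 h of chemical treatment, transfected HepG2 reporter cells are lysed for total RNA. Transcript levels come from RT-PCR with labelled primer extension and capillary electrophoresis, analysed bidirectionally versus DMSO.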

Assay [17] deals with Transcription factor Sp1 (Homo sapiens) (UniProt P08047). As to the kind of experiment: ATG_Sp1_CIS: Attagene CIS-FACTORIAL HepG2 Assay for human Specificity Protein 1 (Sp1) (AID 2282961). The settings on record: HepG2 Sp1 cis-reporter transcription, actives raise or lower the signal. Summed up:
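Sp1-driven reporter mRNA, read as capillary electrophoresis fluorescence after RT-PCR, in transiently transfected HepG2 cells dosed for 24 h; signal change in either direction relative to DMSO.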

Assay [18] is described as follows: ATG_TA_CIS: Attagene CIS-FACTORIAL HepG2 Assay for human TA Basal Promoter (AID 2282964). Conditions: HepG2 Attagene CIS-factorial TA basal promoter reporter; actives raise or lower the signal. In a few lines:
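Transfected HepG2, 24 h compound exposure; RNA → RT-PCR → FAM primer extension → HpaI cut → CE fluorescence. Gain/loss-of-signal fitted against DMSO negative control. Background-control readout.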

A short description of assay [19]: ATG_TCF_b_cat_CIS: Attagene CIS-FACTORIAL HepG2 Assay for human T-Cell-Factor with beta-catenin (TCF/b-cat) (AID 2282965). The settings on record: HepG2 TCF/beta-catenin cis-reporter transcription, actives raise or lower the signal. Summed up:
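Endogenous TCF/LEF activity read as reporter transcript level via RT-PCR and capillary electrophoresis fluorescence in transfected HepG2, 24 h exposure; gain or loss of signal fitted against DMSO controls.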

Assay [20] can be described thus: ATG_TAL_CIS: Attagene CIS-FACTORIAL HepG2 Assay for human TAL Basal Promoter (AID 2282966).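 Note: background control endpoint measuring basal TAL promoter reporter mRNA not a specific factor.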 The settings on record: HepG2 Attagene cis-factorial TAL promoter reporter; actives raise or lower the signal. In a few lines:
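RT-PCR plus capillary electrophoresis quantifies reporter mRNA induction in transiently transfected HepG2 cells after 24 h chemical treatment. DMSO serves as negative control and baseline for bidirectional fitting.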

Calls of active or inactive are those of the source. Rule for the calls: active = hit-call score of the fitted dose curve at least 0.9, where 1 is the maximum; inactive = score below 0.9.

Transcription factor Sp1 (Homo sapiens), sequence (P08047 whole entry, looked up): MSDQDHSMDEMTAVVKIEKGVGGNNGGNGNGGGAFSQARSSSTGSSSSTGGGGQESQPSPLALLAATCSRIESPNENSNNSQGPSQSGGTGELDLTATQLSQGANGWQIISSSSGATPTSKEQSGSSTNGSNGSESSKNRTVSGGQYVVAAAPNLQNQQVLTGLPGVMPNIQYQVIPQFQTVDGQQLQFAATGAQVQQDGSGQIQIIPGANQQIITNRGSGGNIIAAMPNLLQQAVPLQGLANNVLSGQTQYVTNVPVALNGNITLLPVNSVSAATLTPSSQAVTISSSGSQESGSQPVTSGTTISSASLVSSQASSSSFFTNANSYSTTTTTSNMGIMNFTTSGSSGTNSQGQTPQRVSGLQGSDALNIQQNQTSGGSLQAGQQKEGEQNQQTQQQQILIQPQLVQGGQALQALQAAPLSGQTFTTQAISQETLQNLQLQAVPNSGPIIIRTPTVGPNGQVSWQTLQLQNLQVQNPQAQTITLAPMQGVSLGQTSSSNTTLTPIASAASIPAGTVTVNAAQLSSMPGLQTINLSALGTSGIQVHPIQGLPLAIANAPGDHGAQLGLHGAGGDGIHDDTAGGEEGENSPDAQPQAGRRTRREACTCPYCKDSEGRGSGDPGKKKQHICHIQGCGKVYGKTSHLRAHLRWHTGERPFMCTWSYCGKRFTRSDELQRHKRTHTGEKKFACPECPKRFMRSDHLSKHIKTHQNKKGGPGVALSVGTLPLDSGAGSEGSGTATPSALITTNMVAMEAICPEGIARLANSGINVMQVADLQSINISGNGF
Paired box protein Pax-6 (Homo sapiens), sequence (P26367 whole entry, looked up): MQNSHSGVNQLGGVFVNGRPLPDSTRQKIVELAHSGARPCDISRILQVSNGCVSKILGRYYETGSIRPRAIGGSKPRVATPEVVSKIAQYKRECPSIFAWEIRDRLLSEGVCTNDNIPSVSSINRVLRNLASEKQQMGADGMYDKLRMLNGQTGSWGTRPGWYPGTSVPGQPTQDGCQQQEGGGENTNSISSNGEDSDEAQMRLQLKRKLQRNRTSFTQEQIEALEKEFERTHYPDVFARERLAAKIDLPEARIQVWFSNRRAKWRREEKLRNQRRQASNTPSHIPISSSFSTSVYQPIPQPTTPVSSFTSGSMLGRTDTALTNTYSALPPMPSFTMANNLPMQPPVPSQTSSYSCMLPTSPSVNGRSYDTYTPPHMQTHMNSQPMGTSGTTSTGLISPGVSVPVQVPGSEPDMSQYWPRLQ

For `c1cc(N(CC2CO2)CC2CO2)ccc1Cc1ccc(N(CC2CO2)CC2CO2)cc1` (stereo not given), the outcome in assay [1], in [6], in assay [8], in [9], in assay [11] and in assay [12] was inactive. Further, the molecule was classed as inactive in [15], in [16] and in assay [20]. The AC50 in [2] is 99.5 µM (active); in assay [3] it was 26.6 µM (active); in assay [4] it was 27.3 µM (active); in [5] it was 54.4 µM (active); in [7] it was 34.3 µM (active); in assay [10], 21.7 µM (active). In addition, the concentration at half-maximal activity (AC50) in assay [13] was 21.3 µM (active); in assay [14], 9.31 µM (active); in [17] it was 5.73 µM (active); in [18], 26.1 µM (active); in assay [19], 26.1 µM (active).

As for `O=C1NC(=O)[C@@H]2CC=CC[C@H]12`, the call in [1], in assay [2], in assay [3], in [4], in assay [5] and in [6] was inactive. For the same molecule, the outcome in [7], in [8], in assay [9], in [10], in [11] and in assay [12] was inactive. In addition, the molecule was classed as inactive in [13], in [14], in assay [15], in assay [16], in assay [17] and in [18]. Besides, the outcome in assay [19] and in [20] was inactive.

Take `C1=CCC=C1`: the molecule was classed as inactive in assay [1], in assay [2], in assay [3], in assay [4], in [5] and in assay [6]. Moreover, the outcome in [7], in assay [8], in assay [9], in assay [10], in assay [11] and in assay [12] was inactive. Moreover, the result in assay [13], in assay [14], in assay [15], in [16], in [17] and in assay [18] was inactive. Moreover, the outcome in assay [19] and in assay [20] was inactive.

On to `CCCCOC(=O)COc1ccc(Cl)cc1Cl`, for which the molecule was called inactive in assay [1], in assay [2], in assay [3], in assay [4], in assay [5] and in assay [6]. The outcome in assay [7], in assay [8], in assay [9], in assay [10], in assay [11] and in assay [12] was inactive. Moreover, the result in assay [13], in assay [14], in assay [15], in assay [16], in assay [17] and in [18] was inactive. Further, the molecule was called inactive in assay [19] and in [20].

By AC50 is commonly meant the concentration giving half of the maximal activity seen.
